TLR9-MyD88 inh: inhibitors of TLR9-MyD88 association in cells, primary screen, cell-based, CHO, BLA complementation, fluorescence | Toll-like receptor 9 (Homo sapiens) + Myeloid differentiation primary response protein … | inhibition, % at 4.98 µM | AID 504734, 2011 | CCF4 FRET ratio | 340,000 compounds, 0.21% hits;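 active = inhibition above the mean over all tested compounds plus 3 SD, cut at about 21% in these data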
NOD2 RIPK2 PPI: NOD2-RIPK2 binding disruptors in cells, primary screen, fluorescence, CHO cells, BLA complementation; Receptor-interacting serine/threonine-protein kinase 2 (Homo sapiens), O43353; CCF4 ratio; inhibition, % at 4.98 µM; 360,000 compounds, 0.38% hits; AID 624267, 2012; in the data active = inhibition above about 21%
Bim-Mcl-1: inhibitors of Bim peptide binding to Mcl-1, primary screen, biochemical, bead-based flow cytometry, multiplex | Bim peptide-Mcl-1 binding | 190,000 compounds, 0.1% hits | Induced myeloid leukemia cell differentiation protein Mcl-1 (Homo sapiens), Q07820 | inhibition, % at 10 µM | AID 1009, 2008; in the data active = inhibition above about 40%
TLR4 MyD88 comp: inhibitors of TLR4-MyD88 association in cells, primary screen, cell-based, HeLa CL3-4, BLA complementation, FRET ratio | HeLa CL3-4 TLR4/MyD88 BLA complementation | AID 861, 2007 | inhibition, % at 8.4 µM | 200,000 compounds, 0.18% hits; in the data active = inhibition above about 25%
Mcl1-Noxa inh: Mcl-1/Noxa binding inhibitors, primary screen, biochemical, TR-FRET, 1536-well; inhibition, % at 21.7 µM; TR-FRET Mcl-1/Noxa peptide binding, 2 h; 220,000 compounds, 1.5% hits;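 active = compounds that cut the protein-peptide binding signal by more than 50% relative to plate controls in a single-dose test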;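 also: His-tagged Mcl-1 with rhodamine Noxa BH3 peptide and terbium anti-His antibody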
Mcl1-Bid inh: Mcl-1/Bid binding inhibitors, primary screen, biochemical, TR-FRET, 1536-well; Induced myeloid leukemia cell differentiation protein Mcl-1 (Homo sapiens), Q07820; 220,000 compounds, 0.97% hits; TR-FRET Mcl-1/Bid-Dy647 peptide binding; inhibition, % at 21.7 µM;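 active = compounds that cut the binding signal by more than half at the single screening dose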;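 also: His-tagged Mcl-1 with europium anti-His antibody binding Bid BH3 peptide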
TLR4 MyD88 cnf: TLR4-MyD88 association inhibitors, retest, confirmation, cell-based, HeLa CL3-4, BLA complementation, FRET ratio; shares compounds with TLR4 MyD88 comp; CCF4 FRET ratio; inhibition, % at 8.4 µM; 350 compounds, 50% hits;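 active = mean inhibition across three repeat runs above about 25% carried over from the earlier screen, limit read from the data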
BLA inhibitor ct: beta-lactamase inhibition flagged in TLR4-MyD88 counter-screen; shares compounds with TLR4 MyD88 comp; HeLa BLA reporter, CCF4 FRET ratio; inhibition, % at 8.4 µM; 350 compounds, 63% hits;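 active = mean inhibition over three repeats above about 26% taken from the earlier screen, limit read from the data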;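 also: HeLa cells stably expressing beta-lactamase reporter as counterscreen for TLR4-MyD88 inhibitors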
TLR9-MyD88 cf: TLR9-MyD88 association inhibitors, retest, confirmation, cell-based, CHO, BLA complementation, fluorescence, triplicate. shares compounds with TLR9-MyD88 inh. CCF4 FRET ratio. inhibition, % at 4.98 µM. 680 compounds, 51% hits;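 active = mean inhibition across three repeats above about 21% taken from the earlier screen, limit read from the data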;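 also: blue over green emission ratio reports constitutive TLR9 MyD88 association via BLA complementation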
Target sequence (Q9NR96 whole entry, looked up): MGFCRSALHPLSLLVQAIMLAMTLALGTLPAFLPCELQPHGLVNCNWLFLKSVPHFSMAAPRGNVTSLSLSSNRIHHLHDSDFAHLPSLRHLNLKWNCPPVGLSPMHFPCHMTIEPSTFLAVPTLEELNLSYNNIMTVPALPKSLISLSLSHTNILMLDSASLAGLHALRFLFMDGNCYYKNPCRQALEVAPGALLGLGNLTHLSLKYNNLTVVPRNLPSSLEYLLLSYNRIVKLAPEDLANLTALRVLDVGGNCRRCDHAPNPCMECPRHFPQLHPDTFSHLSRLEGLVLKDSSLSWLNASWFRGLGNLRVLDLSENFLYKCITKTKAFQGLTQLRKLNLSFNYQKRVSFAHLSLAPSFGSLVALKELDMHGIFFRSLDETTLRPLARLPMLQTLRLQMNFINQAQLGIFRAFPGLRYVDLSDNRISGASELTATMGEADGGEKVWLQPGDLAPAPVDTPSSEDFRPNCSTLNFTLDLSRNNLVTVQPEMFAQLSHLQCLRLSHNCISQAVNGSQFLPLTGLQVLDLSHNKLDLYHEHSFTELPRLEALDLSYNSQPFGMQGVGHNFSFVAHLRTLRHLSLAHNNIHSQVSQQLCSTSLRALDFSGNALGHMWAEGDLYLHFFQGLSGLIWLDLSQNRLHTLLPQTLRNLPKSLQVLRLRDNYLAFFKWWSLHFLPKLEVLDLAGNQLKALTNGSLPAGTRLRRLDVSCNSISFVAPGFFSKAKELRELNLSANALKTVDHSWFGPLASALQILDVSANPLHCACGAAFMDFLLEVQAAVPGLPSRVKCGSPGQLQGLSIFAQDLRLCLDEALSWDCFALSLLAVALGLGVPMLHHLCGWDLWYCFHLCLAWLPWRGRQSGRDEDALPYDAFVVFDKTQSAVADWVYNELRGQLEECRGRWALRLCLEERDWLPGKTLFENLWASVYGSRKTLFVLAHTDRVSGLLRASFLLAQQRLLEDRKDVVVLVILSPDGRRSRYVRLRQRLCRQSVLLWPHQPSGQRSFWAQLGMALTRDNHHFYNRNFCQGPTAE
BLA counter-1: beta-lactamase reporter inhibitors in CHO cells, artefact control for TLR9-MyD88 binding inhibitor project, cell-based, fluorescence; AID 540251, 2011; shares compounds with TLR9-MyD88 inh; 680 compounds, 7% hits; inhibition, % at 4.98 µM; CHO-BLA cells, CCF4 FRET ratio, BLA reporter;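 active = mean inhibition above a 50% cutoff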;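 also: counterscreen of TLR9-MyD88 hits on CMV-driven BLA in CHO-K1 cells; higher means less blue over green ratio so more BLA blockade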
TLR9 CHO cytotox: CHO cell viability loss – luminescence, single concentration, cytotoxicity control for TLR9-MyD88 binding inhibitor project. shares compounds with TLR9-MyD88 inh. TLR9-MyD88 CHO cells cytotoxicity. inhibition, % at 4.98 µM. 680 compounds, 39% hits. AID 588336, 2011; in the data active = inhibition above about 11%
NOD2-RIPK2 conf: NOD2-RIPK2 binding disruptors, retest, confirmation, fluorescence, CHO cells, BLA complementation, triplicate. AID 624370, 2012. inhibition, % at 4.98 µM. CCF4 FRET. 1,200 compounds, 70% hits. shares compounds with NOD2 RIPK2 PPI;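 active = mean inhibition across replicates above a set limit taken from the earlier primary screen, cut at about 21% in these data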
BLA counter-2: NOD2-RIPK2 counterscreen BLA reporter activity; shares compounds with NOD2 RIPK2 PPI; CHO BLA reporter, CCF4 FRET ratio; inhibition, % at 4.98 µM; 1,200 compounds, 57% hits; AID 624371;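 active = mean inhibition above the low-control mean inhibition plus three low-control SD, cut at about 11% in these data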
A number is an active result; – = inactive; · = not tested or not shown. Hits are enriched below; roughly 1.8% of the tested compounds scored in any of these assays.

SMILES	TLR9-MyD88 inh	NOD2 RIPK2 PPI	Bim-Mcl-1	TLR4 MyD88 comp	Mcl1-Noxa inh	Mcl1-Bid inh	TLR4 MyD88 cnf	BLA inhibitor ct	TLR9-MyD88 cf	BLA counter-1	TLR9 CHO cytotox	NOD2-RIPK2 conf	BLA counter-2
CN(C(=O)COC(=O)C1CSC2(C)CCC(=O)N12)c1ccccc1 (stereo not drawn)	–	–	·	·	·	·	·	·	·	·	·	·	·
CC1(C)CC(=O)C2=C(C1)OC1=C(C(=O)CC(C)(C)C1)C2c1ccc(O)cc1O	–	67	–	34	–	–	–	–	·	·	·	79	–
CC(=O)c1cccc(NC(=O)c2cccc3ccccc23)c1	–	–	·	·	·	·	·	·	·	·	·	·	·
O=C(C1=NN(c2ccccc2)C2C(=O)N(c3ccccc3Cl)C(=O)C12)c1ccccc1 (stereo not drawn)	28	42	–	38	–	–	–	27	–	–	–	47	48
CC(=O)Nc1ccc(NC(=O)c2cccc(-c3cc4ccccc4oc3=O)c2)cc1	–	–	–	–	–	–	·	·	·	·	·	·	·
CC(/C=N/n1c(-c2ccco2)n[nH]c1=S)=C\c1ccco1	–	–	–	–	–	–	·	·	·	·	·	·	·
Cc1cccc(-n2c(C)c(C)c3c(N)ncnc32)c1	–	–	·	·	·	·	·	·	·	·	·	·	·
CN1/C(=C/C(=O)c2nc(S(C)(=O)=O)ncc2Cl)C(C)(C)c2ccccc21	44	70	–	36	–	–	29	–	46	–	99	·	·
Cc1ccc(CNC(=O)c2ccc(N3CCC4(CC3)CC(c3ccccc3)=NO4)c(NC(=O)c3ccc(Cl)c([N+](=O)[O-])c3)c2)cc1	–	–	·	·	·	·	·	·	·	·	·	·	·
CCc1ccc(/C(C)=N\Nc2ccc([N+](=O)[O-])cc2)cc1	31	30	–	32	–	–	32	55	23	–	–	41	46
CCCCCCn1c(=O)[nH]c2nc3cc(N)c(C)cc3nc2c1=O	32	42	–	28	–	–	–	43	–	–	–	45	49
NC(=O)c1ccccc1NC(=O)Nc1ccc(F)c(Cl)c1	–	–	–	–	–	–	·	·	·	·	·	·	·
O=C(/C=C/c1c[nH]c2ccccc12)c1cccc2ccccc12	36	–	–	33	–	–	–	47	23	–	–	·	·
Cc1ccc(-c2nc(NCc3ccco3)c3ccccc3n2)cc1	–	–	–	–	–	–	·	·	·	·	·	·	·
CC1C/C(=C/c2cccn2C)C(=O)/C(=C/c2cccn2C)C1 (stereo not drawn)	37	–	–	55	–	–	32	61	41	–	–	·	·
O=S(=O)(c1ccc(Br)c2nsnc12)N1CCOCC1	27	56	–	56	–	–	54	76	–	–	14	54	20
CC(=O)Nc1ccc(S(=O)(=O)N2CCN(Cc3csc(C)n3)CC2)cc1	–	–	·	·	·	·	·	·	·	·	·	·	·
COCCCn1cnnc1SC(C)C(=O)Nc1ccc(S(=O)(=O)N2CCOCC2)cc1 (stereo not drawn)	–	–	·	·	·	·	·	·	·	·	·	·	·
CC(=O)Nc1ccc(S(=O)(=O)N(CC(=O)NCC2CCCO2)Cc2ccccc2Cl)cc1 (stereo not drawn)	–	–	·	·	·	·	·	·	·	·	·	·	·
CCN(CC)c1ccc(/C=c2\sc3nc4ccccc4n3c2=O)c(O)c1	34	37	–	30	–	–	–	50	21	–	–	46	56
C/C(=N\Nc1ccc([N+](=O)[O-])cc1)c1ccco1	30	25	–	29	–	–	27	42	–	–	–	36	41
CCN(CC)c1ccc(/C=N/NC(=O)OC(C)(C)C)cc1	–	–	·	·	–	–	·	·	·	·	·	·	·
CCc1cccc(C)c1NC(=O)COC(=O)c1c2c(nc3ccccc13)/C(=C\c1cccs1)CCC2	–	–	–	–	–	–	·	·	·	·	·	·	·
O=C(NCc1cccnc1)NC(=O)c1ccc(Cl)cc1	–	–	·	·	·	·	·	·	·	·	·	·	·
CC(C)(C)c1ccc(C(=O)Nc2cccc3c(=O)[nH][nH]c(=O)c23)cc1	35	50	–	29	–	–	28	51	–	–	–	42	48
SMILES	TLR9-MyD88 inh	NOD2 RIPK2 PPI	Bim-Mcl-1	TLR4 MyD88 comp	Mcl1-Noxa inh	Mcl1-Bid inh	TLR4 MyD88 cnf	BLA inhibitor ct	TLR9-MyD88 cf	BLA counter-1	TLR9 CHO cytotox	NOD2-RIPK2 conf	BLA counter-2
Cc1cccc(NC(=O)CSCC(=O)Nc2cc(Cl)ccc2N2CCN(C)CC2)c1	–	–	·	·	·	·	·	·	·	·	·	·	·
O=[N+]([O-])c1ccc(-c2ccc(/C=N/Nc3nc(NCc4ccccc4)nc(N4CCOCC4)n3)o2)cc1	36	–	–	55	–	–	47	76	29	–	–	·	·
N#Cc1ccc(C(C(=O)Nc2ccc3c(c2)OCCO3)n2c(=O)c(-c3ccco3)nc3ccccc32)cc1 (stereo not drawn)	·	–	·	·	·	·	·	·	·	·	·	·	·
CC(=O)C1=NN(c2ccc(Cl)cc2)C(c2ccc3c(c2)OCO3)N(C(C)=O)N1C (stereo not drawn)	–	–	·	·	–	–	·	·	·	·	·	·	·
Nc1cccc2c1C(=O)N(CC(=O)NC13CC4CC(CC(C4)C1)C3)C2=O	–	39	–	31	–	–	–	37	·	·	·	44	47
CCNc1ccc2c(Cl)cc(=O)oc2c1	34	30	–	32	–	97	–	36	·	·	·	44	32
CC/C(=N\Nc1ccc([N+](=O)[O-])cc1)c1ccccc1	22	27	–	31	–	–	–	35	–	–	–	38	40
